# Only some compounds are listed: those with a hit (about 3.4% of all), similar ones and a draw of the others.
# GPR151 activ: activators of human GPR151; 650,000 compounds, 1% hits; PathHunter beta-arrestin GPR151 cells, luminescence; Q8TDV0; AID 1508602; activation, % at 11.2 µM; in the data active = activation above about 4.9%;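 also: 0% = median of compound wells and 100% = cells with positive control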
# TEAD-YAP inh: TEAD-YAP interaction inhibition; inhibition, % at 9.12 µM; 640,000 compounds, 1.4% hits; HEK-TIYL cells, TEAD-Gal4/YAP UAS-luciferase luminescence; in the data active = inhibition above about 32%;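 also: 0% = median of test compound wells and 100% = reference inhibitor wells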
# MITF primary: human MITF inhibition, primary screen | AlphaScreen MITF homodimerization, bead proximity signal | 650,000 compounds, 0.91% hits | O75030 | AID 1259374 | inhibition, % at 2.6 µM; in the data active = inhibition above about 50%;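 also: 0% = vehicle wells with protein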
# FBW7 act: human FBW7 E3 ligase activation, primary screen | Q969H0 | AlphaScreen FBW7–phospho-cyclin E peptide binding, activator screen | normalized activity (activation), % at 26.1 µM | 650,000 compounds, 0.13% hits | AID 1259310; in the data active = normalized activity above about 1.9%;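 also: purified mutant Fbw7 with reduced substrate affinity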
# GPR151 conf act: human GPR151 activation, confirmation screen; GPR151 PathHunter beta-arrestin cells, luminescence, 90 min; % of EA-reagent control over plate median; AID 1508609; shares compounds with GPR151 activ; activation, % at 11.2 µM; 6,700 tested, under 10 active;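 active = mean percent activation across replicates above the confirmation screen cutoff of 4.91%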
# GPR119 counter: counter-screen for GPR151 activators: effect on human GPR119; activation, % at 11.2 µM; shares compounds with GPR151 activ; GPR119 PathHunter beta-arrestin cells, luminescence, 90 min; 0 = compound-well median, 100 = enzyme-acceptor control; 6,700 compounds, 0.3% hits;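 active = mean percent activation in the counterscreen above 29.09%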;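 also: counterscreen on off-target GPR119 to flag nonselective hits from the GPR151 activator screen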
# Target sequence (Q8TDV5 whole entry, looked up): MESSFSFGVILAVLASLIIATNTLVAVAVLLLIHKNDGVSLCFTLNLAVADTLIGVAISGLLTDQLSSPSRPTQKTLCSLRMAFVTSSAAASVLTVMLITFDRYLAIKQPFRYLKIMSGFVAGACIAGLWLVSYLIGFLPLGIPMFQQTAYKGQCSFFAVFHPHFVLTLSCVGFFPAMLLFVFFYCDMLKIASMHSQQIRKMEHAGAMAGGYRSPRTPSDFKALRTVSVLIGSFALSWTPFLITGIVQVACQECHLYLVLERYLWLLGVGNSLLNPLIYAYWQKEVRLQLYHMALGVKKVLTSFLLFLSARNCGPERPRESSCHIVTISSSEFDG
# Active calls of the source: *; / = no result given; ! = a repeat was not active.
SMILES,GPR151 activ,TEAD-YAP inh,MITF primary,FBW7 act,GPR151 conf act,GPR119 counter
O=C(NCCCN1CCOCC1)c1ccc(CNS(=O)(=O)c2ccc(F)cc2)cc1,-1.2,3.4,-2.9,0.1,/,/
CC(C)(C)c1[nH]nc2c1C(c1ccsc1)C(C#N)=C(N)O2 (stereo not drawn),6.6*,1.8,6.7,-0.1,0.6,2.4
Clc1ccc(C2C3=C(Nc4ncnn42)c2ccccc2CCC3)cc1 (stereo not drawn),6.0*,-5.7,-3.5,-0.2,0.4,3.8
CCN(CC)S(=O)(=O)c1cc(C(=O)Nc2ccc(C)c(F)c2)ccc1F,-0.5,-37.3,7.9,0.1,/,/
CC1CCN(Cc2nnnn2CCCC(=O)N(C)C2CCOC2)CC1 (stereo not drawn),8.7*,2.7,4.0,-0.1,-1.0,-5.9
COc1ccc([C@H]2C(C#N)=C(N)OC3=C2C(=O)CC(C)(C)C3)c([N+](=O)[O-])c1OC,0.4,-7.1,16.9,0.1,/,/
O=C(c1ccc(CN2C(=O)CCn3nccc32)cc1)N1CCOCC1,7.2*,-1.9,1.2,-0.2,-0.1,-9.1
CC(C)C(NC(=O)c1ccccc1F)C(=O)OCC(=O)c1ccc(F)cc1 (stereo not drawn),9.3*,-8.9,2.5,-0.1,-0.5,0.0
CC(=O)Nc1ccc(S(=O)(=O)N(C)CCOCc2ccccc2)cc1,5.4*,7.6,25.1,0.6,0.1,-5.9
CN1CCOc2cc(S(=O)(=O)Nc3ccccc3F)ccc21,15.9*,3.1,-1.0,-0.1,0.4,4.7
COc1ccc(/C=C(\C#N)c2nc3ccccc3[nH]2)cc1O,4.9*,-62.1,2.1,-0.1,0.0,0.6
C=CCc1cccc(/C=N/NC(=O)CCCO)c1O,-0.1,5.7,29.5,-0.1,/,/
CC(=O)c1ccc(NC(=S)NC(=O)c2ccccc2F)cc1,14.8*,-67.4,12.1,0.0,0.0,4.8
CC1(C)CC(=O)C(C=NCCc2cccc(Cl)c2)=C(O)C1,5.4*,20.6,6.4,-0.2,-0.6,-15.9
COc1ccccc1N1CCN(C2CCCN(S(=O)(=O)c3ccc(C)cc3)C2)CC1 (stereo not drawn),0.6,1.0,-5.7,-0.1,/,/
CSCCC(NC(=O)C1CCC(C)CC1)C(=O)NCc1ccccn1 (stereo not drawn),5.0*,2.3,2.7,-0.2,-0.7,6.5
COc1cccc(CNC(=O)c2ccc(CNc3c(N4CCOCC4)c(=O)c3=O)cc2)c1,8.6*,-11.6,0.8,0.0,-1.1,-6.1
Cc1nc(NC(=O)/C=C/c2ccccc2)sc1C(=O)NCc1ccccc1,0.9,-4.6,1.9,0.2,/,/
COc1ccc(-c2nnc(SCC(=O)c3cc(C)n(CC4CCCO4)c3C)o2)cc1 (stereo not drawn),4.9*,-7.2,2.5,-0.1,1.2,5.8
COC(=O)CNC(=O)c1ccc(OS(=O)(=O)c2cc([N+](=O)[O-])ccc2C)cc1,1.3,3.4,13.1,0.1,/,/
CC(NC(=O)c1cc(-c2ccccc2Cl)nc2ccccc12)c1ccccc1 (stereo not drawn),-0.4,18.1,14.5,0.1,/,/
COCCN1CCN(C(=O)CC2(c3ccccc3F)CC(=O)N(CCOC)C2=O)CC1 (stereo not drawn),-0.4,-13.8,-7.3,0.0,/,/
COc1ccc(OC)c(CN2CCN(C(=O)c3c(OC)cccc3OC)CC2)c1,1.0,1.0,32.5,-0.1,/,/
O=C(Nc1ccc(F)cc1)c1ccc(Cl)cc1Cl,-3.2,-21.6,12.3,0.5,/,/
CC(=O)Nc1ccc(N2C(=O)CC(N3CCN(C)CC3)C2=O)cc1 (stereo not drawn),0.4,8.2,4.2,0.1,/,/
SMILES,GPR151 activ,TEAD-YAP inh,MITF primary,FBW7 act,GPR151 conf act,GPR119 counter
CC(C)[C@H]1CN(Cc2ccccc2F)CCN1C(=O)c1cscn1,-0.8,1.6,9.9,0.0,/,/
CCC(C)NC(=O)COC(=O)c1ccc2c(c1)S(=O)(=O)c1ccccc1C2=O (stereo not drawn),-0.2,3.3,19.1,0.0,/,/
COc1ccc(NC(=O)N2CCCCCC2)cc1OC,5.5*,-2.7,14.5,0.2,-1.9,-17.8
CC(C)Sc1nnc(NC(=O)c2ccc3ccccc3c2)s1,-0.6,-52.6,19.2,0.1,/,/
CCCSc1nc2nc(C)cc(C)n2n1,2.0,-8.7,2.3,-0.1,/,/
O=C(N1CCOCC1)N1CCN(Cc2ccc3c(c2)OCO3)CC1,6.1*,10.6,7.0,-0.1,0.3,-4.4
CCCOC(=O)C1=C(C)NC2=C(C(=O)CCC2)C1c1cc(Br)c(O)c(OCC)c1 (stereo not drawn),-0.5,-2.7,13.4,0.2,/,/
Cc1nc2ccccc2c(=O)n1-c1ccc(N2CCOCC2)c(C(F)(F)F)c1,5.9*,8.9,-4.9,-0.1,1.2,-3.6
O=c1[nH]c2ccc(S(=O)(=O)NCc3ccco3)cc2o1,6.0*,-3.1,-2.0,-0.1,0.1,4.5
Nc1ccccc1SC1=CS(=O)(=O)c2ccccc21,-0.3,-4.9,5.7,0.2,/,/
CCc1cccc(NC(=O)/C=C/C(=O)O)c1,5.2*,-1.1,-4.8,0.1,-0.2,-4.6
CCN(CC)CCCN1C(=O)C(C)SC1c1ccccc1[N+](=O)[O-] (stereo not drawn),12.5*,4.2,9.5,0.0,1.3,9.4
Cc1ccccc1-n1cc(-c2ccccc2)nc1SCC(=O)Nc1ccc(Cl)cc1,-0.6,-2.2,4.1,-0.2,/,/
Nc1ccc(NS(=O)(=O)c2ccc3c(c2)OCCCO3)cc1,6.5*,-0.1,18.1,0.3,-0.6,-0.4
O=C1c2c(O)cc(O)cc2O[C@H](c2ccc(O)c(O)c2)[C@@H]1O,-0.4,10.7,-5.5,-0.1,/,/
COc1nc(Nc2ccc(N3CCOCC3)cc2)nc(-c2c(C)noc2C)n1,2.7,0.4,-54.0,0.3,/,/
C[C@@H]1CN(Cc2ccc3c(c2)CN(Cc2ccc4c(c2)CCO4)CCO3)C[C@H](C)O1,6.5*,-13.3,-1.3,-0.1,-0.5,3.9
CS(=O)(=O)N1CCN(c2ccc([N+](=O)[O-])c(NCCOc3ccc(Cl)cc3)c2)CC1,-0.7,8.7,10.5,0.4,/,/
Oc1ccc([C@H]2Oc3cc(O)cc(O)c3C[C@H]2O)cc1,-1.4,-2.8,28.2,0.1,/,/
COc1ccc(-c2nc(NCCc3ccc(O)cc3)nc(OC)n2)cn1,5.9*,-3.8,4.3,0.0,-0.9,-8.0
C=CCOc1ccc(-c2nn(-c3ccccc3)cc2/C=c2\sc3nc(=O)c(Cc4ccccc4)nn3c2=O)cc1,0.9,-3.5,2.6,-0.1,/,/
COc1ccc(Cl)cc1NC(=O)CN(C)S(=O)(=O)c1cnc[nH]1,0.7,7.7,-0.8,0.0,/,/
COc1ccccc1NC(=S)N(Cc1ccc(F)cc1)C1CCCCC1,-1.2,0.9,-12.4,-0.1,/,/
COc1ccc(N2CC(C(=O)OC(CCCl)C(=O)c3ccc(F)cc3)CC2=O)cc1 (stereo not drawn),-0.7,6.2,5.7,0.1,/,/
Cc1ccc(NC(=O)C(=O)NC2CC2)cc1Cl,-1.0,-20.8,19.5,0.4,/,/
